Data reported in PubChem BioAssay (NCI).
Compounds without any hit were thinned out: in the full panel of roughly 83,000, 20% have a hit.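 Assay: single dose, 48 h. Readout: percent growth (0 = no net growth; negative = cell death). Active: <10.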 Values without a mark were called inactive. The source made the active and inactive calls.

Tests used:
Assay in all cases: NCI-60 one-dose screen, 48 h (100 = growth as untreated, 0 = no growth, -100 = all killed)
Conditions in all cases: 10 µM
[1] = tested on: HCT-15 colon
[2] = tested on: HT29 colon
[3] = tested on: SNB-75 CNS
[4] = tested on: SNB-19 CNS
[5] = tested on: U251 CNS
[6] = tested on: PC-3 prostate
[7] = tested on: SK-MEL-5 melanoma
[8] = tested on: UACC-62 melanoma
[9] = tested on: LOX IMVI melanoma
[10] = tested on: SK-MEL-28 melanoma
[11] = tested on: SK-MEL-2 melanoma
[12] = tested on: SN12C renal
[13] = tested on: UO-31 renal
[14] = tested on: TK-10 renal
[15] = tested on: ACHN renal
[16] = tested on: CAKI-1 renal
[17] = tested on: A498 renal
[18] = tested on: CCRF-CEM leukemia
[19] = tested on: MOLT-4 leukemia

Compound	growth [1]	growth [2]	growth [3]	growth [4] [%]	growth [5]	growth [6]	growth [7]	growth [8]	growth [9]	growth [10]	growth [11]	growth [12]	growth [13]	growth [14]	growth [15]	growth [16]	growth [17]	growth [18]	growth [19]
CCOCC[P+](c1ccccc1)(c1ccccc1)c1ccccc1	98.8%	34.2%	46.7%	48	38.3%	33.4%	21.6%	33%	52.5%	67.9%	51.2%	59%	75.9%	57.3%	94.2%	85.5%	72%	34.7%	47.6%
Cc1nc2scc(-c3ccc(Cl)cc3)n2c(=O)c1CCN1CCOCC1	105%	105%	84.6%	94.6	96.7%	87.5%	94.5%	85.6%	97.5%	102%	105%	94%	57.5%	142%	89.4%	84.6%	119%	93.6%	78.1%
Cc1ccc(S(=O)(=O)Nc2cccc3[nH]c(C(F)(F)F)nc23)cc1	28.3%	4.99% (active)	-4.83% (active)	39.2	29.8%	17.2%	7.01% (active)	36.9%	41.4%	38.4%	2.59% (active)	47.8%	45.1%	36.7%	49.8%	25.9%	13.7%	13.6%	31.7%
COc1ccc(Cn2cc3c(c2-c2ccccc2)CC(C)(C)c2cnoc2-3)cc1	34.8%	12.5%	13.1%	55.2	43.8%	28.8%	13.1%	54.6%	35.1%	58.7%	53%	50.6%	43.9%	75%	53.9%	6.85% (active)	49.4%	22.7%	40%
Cc1ccc(Cl)cc1Nc1nc(C(F)(F)F)ccc1C(=O)N/N=C/c1c(Cl)cccc1Cl	10.4%	16.6%	26.1%	10.6	2.72% (active)	-18.2% (active)	-74.4% (active)	-17.6% (active)	-22.3% (active)	18.7%	0.639% (active)	9.96% (active)	-23.3% (active)	22.7%	0.0524% (active)	-12.5% (active)	-13.3% (active)	-21.2% (active)	8.23% (active)
O=C(O)CN1C(=O)C=CC1=O	100%	104%	103%	106	102%	99.8%	101%	103%	102%	123%	98.2%	106%	91.6%	96.7%	104%	102%	91.6%	107%	85.2%
CC(C)OCc1cc(CN2CCN(c3cccc(Cl)c3)CC2)c(O)c2ncccc12	4.08% (active)	-17.1% (active)	-25.3% (active)	19.6	-37.8% (active)	-0.0543% (active)	-85.2% (active)	-61.2% (active)	-73.3% (active)	-2.34% (active)	-59.1% (active)	-4.06% (active)	-6.8% (active)	5.04% (active)	10.1%	-49.9% (active)	-62.7% (active)	-13.4% (active)	-48.6% (active)
Oc1ccccc1-c1nnc(Cn2c(Cc3cccc4ccccc34)nc3ccccc32)o1	94%	102%	88.8%	87.1	99.2%	89.5%	96.3%	88.7%	89.3%	103%	83.1%	94.5%	63%	99.2%	93.9%	94.3%	106%	99.4%	90.9%
COc1ccc(C2C=C(c3ccc(Cl)cc3)N=C3SC=CN32)c(Br)c1 (stereo not drawn)	74%	65.2%	63.6%	66.9	70.2%	45.2%	88.6%	75.2%	71.2%	63.5%	85.3%	67.6%	84.3%	83.5%	67.7%	54.1%	89.7%	71.7%	53.1%
CC1=CSC2=NC(c3ccc(Cl)c(Cl)c3)=CC(c3ccc(Cl)cc3)N12 (stereo not drawn)	66.9%	101%	-21.8% (active)	38.5	34.8%	45.4%	13.6%	10.6%	-82.4% (active)	37.4%	-14.1% (active)	13.7%	7.9% (active)	18.6%	13.5%	5.28% (active)	-12% (active)	31.9%	35.2%
O=C(COCc1c(-c2ccccc2)no[n+]1[O-])Nc1nc(-c2ccc(Cl)cc2)cs1	103%	105%	98.6%	107	103%	95.7%	95.6%	99.6%	95.8%	111%	105%	100%	80.8%	113%	112%	105%	97.9%	90.5%	102%
COCCNCC(O)Cn1c2ccc(Cl)cc2c2cc(Cl)ccc21 (stereo not drawn)	-54.1% (active)	-15.5% (active)	40.7%	24	-5.49% (active)	8.25% (active)	-96.1% (active)	-73.3% (active)	-31.4% (active)	-26.3% (active)	-79.4% (active)	-91.9% (active)	-20% (active)	58.6%	10.5%	8.86% (active)	62.6%	-23.2% (active)	4.5% (active)
COc1cc(-c2nc3ccc(C)cc3[nH]2)ccc1OCc1nnc(-c2ccc(CC(C)C)cc2)o1	73.8%	73.3%	83.9%	94.6	75.6%	88.1%	85.7%	90.3%	103%	87.8%	97.3%	92%	77.8%	119%	107%	95.1%	81.8%	80.3%	82.4%
O=c1ccc2nc(-c3ccccc3)nn(-c3ccccc3)c-2c1	-75.9% (active)	-53.5% (active)	93.3%	78	66.2%	43.5%	19.8%	30.1%	-51.9% (active)	26.4%	44.9%	40.2%	-97.5% (active)	-95.9% (active)	-96% (active)	-90.9% (active)	84.4%	-16.3% (active)	-37.9% (active)
O=C(Nc1ccc(OCc2nnc(-c3ccccc3)o2)c(F)c1)Nc1ccc(Cl)c(Cl)c1	49.4%	53%	66.4%	59.9	50.5%	55.6%	65.9%	58%	54.8%	73%	72.9%	64%	68.5%	66.2%	39%	68.4%	12.4%	37.6%	43.8%
FC(F)(F)c1ccc(-c2nc(-c3nc4cc(Cl)c(Cl)cc4[nH]3)c3ccccn23)cc1	82.6%	55.9%	-16.1% (active)	84.4	47.6%	48.3%	53.4%	71.1%	62.6%	57.4%	68.6%	84.4%	58.5%	16.7%	63.6%	83.9%	38.5%	81.6%	63.5%
O=C(O)c1ccc(CNc2ccc(C(=O)CCl)cc2)cc1	94.9%	96.4%	93.1%	103	93.8%	91.9%	97.9%	95.3%	77.9%	95.2%	96.6%	99.3%	106%	104%	99.3%	86.7%	61.4%	48.7%	87.9%
